Screening data (PubChem BioAssay)
GPR7 antagonist = blocks human GPR7 receptor signaling; AID 1861; P48145; GPR7-expressing cells, fluorescence antagonist assay; inhibition, % at 4.4 µM; actives 1.1% (n = 290,000); in the data active means inhibition above about 16%, passing the limit was not always enough;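 further: cells stimulated with the agonist NPW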
ANO1 block = mouse TMEM16A channel inhibition, primary screen; actives 1.2% (n = 310,000); AID 588511; Q8BHY3; normalized B-score (activity score, 25-100; higher = stronger inhibition) at 10 µM; HEK293 TMEM16A/YFP iodide influx fluorescence, ionomycin;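 active means ratio plate-corrected score three or more library SD toward inhibition, starting fluorescence score within five deviations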;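 further: score derived from kinetic fluorescence span divided by baseline fluorescence per well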
Target sequence (Q8BHY3 whole entry, looked up): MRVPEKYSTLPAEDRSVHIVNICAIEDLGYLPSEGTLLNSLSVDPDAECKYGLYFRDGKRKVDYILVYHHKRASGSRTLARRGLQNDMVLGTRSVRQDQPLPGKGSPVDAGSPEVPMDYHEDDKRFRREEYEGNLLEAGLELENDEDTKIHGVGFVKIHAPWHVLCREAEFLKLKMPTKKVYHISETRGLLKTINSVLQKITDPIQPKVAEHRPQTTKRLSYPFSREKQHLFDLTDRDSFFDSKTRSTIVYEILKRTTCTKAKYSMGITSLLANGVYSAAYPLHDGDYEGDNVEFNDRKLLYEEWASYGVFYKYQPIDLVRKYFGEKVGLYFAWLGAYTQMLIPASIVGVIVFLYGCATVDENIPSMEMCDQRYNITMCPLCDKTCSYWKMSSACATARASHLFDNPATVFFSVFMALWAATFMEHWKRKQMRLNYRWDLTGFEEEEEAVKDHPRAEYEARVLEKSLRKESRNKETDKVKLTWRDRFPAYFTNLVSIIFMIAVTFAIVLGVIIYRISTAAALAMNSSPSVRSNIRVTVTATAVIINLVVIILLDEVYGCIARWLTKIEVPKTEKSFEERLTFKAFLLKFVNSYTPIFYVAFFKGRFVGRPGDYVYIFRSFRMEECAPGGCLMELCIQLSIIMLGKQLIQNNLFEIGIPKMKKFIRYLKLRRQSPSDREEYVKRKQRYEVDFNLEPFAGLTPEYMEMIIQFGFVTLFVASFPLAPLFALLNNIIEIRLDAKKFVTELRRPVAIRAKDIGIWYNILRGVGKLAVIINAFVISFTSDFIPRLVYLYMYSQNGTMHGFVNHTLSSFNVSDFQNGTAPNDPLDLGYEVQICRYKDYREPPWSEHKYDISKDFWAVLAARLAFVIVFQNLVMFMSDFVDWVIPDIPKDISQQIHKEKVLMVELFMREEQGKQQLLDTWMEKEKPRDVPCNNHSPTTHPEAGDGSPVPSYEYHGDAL
ANO1 activ = activators or potentiators of mouse TMEM16A chloride channel | Q8BHY3 | HEK293 TMEM16A/YFP-H148Q/I152L, iodide quench fluorescence; active compounds read low | B-score at 10 µM | actives 0.3% (n = 340,000);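 active means fluorescence-ratio B-score plate-corrected deviation score at least 3 library SD below zero, with starting fluorescence score within 5 deviations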;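 further: channel opened by trigger with iodide after compound preincubation; score built on the fluorescence ratio of max minus min over baseline; more negative score means more quench and so TMEM16A activation or potentiation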
CHT inh = inhibits the human high affinity choline transporter; Q9GZV3; CHT-expressing cells, membrane potential dye, choline response; active compounds read low; B-score at 10 µM; actives 0.86% (n = 310,000);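 active means B-score over 3 SD under the library average, and starting fluorescence ratio not unusually high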;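 further: choline stimulus applied at its EC90 after an EC20 pre-addition; B-score computed on integrated fluorescence ratio after choline addition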
Kir21 inh = inhibitors of mouse Kir2.1 inward-rectifier potassium channel; HEK293-Kir2.1, FluxOR thallium flux fluorescence; active compounds read low; B-score at 10 µM; actives 0.85% (n = 310,000); AID 1672;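 active means fluorescence ratio B-score at or below minus 3 SD of library scores, with starting-brightness B-score within 2 SD, cut at about -4.2 in these data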;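 further: channel flux triggered by added potassium and thallium sulfate stimulus; B-score of peak minus minimum fluorescence over baseline after thallium stimulus; more negative B-score means stronger Kir2.1 block with less thallium influx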
CHT allo act = allosterically activates the human high affinity choline transporter; Q9GZV3; CHT-expressing cells, membrane potential dye, choline EC20; active compounds read high; LV-AA mutant CHT in HEK293 cells; B-score at 10 µM; actives 0.49% (n = 310,000); AID 488977;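 active means initial fluorescence not abnormally high and integrated response B-score, plate-corrected, over 3 SD above library mean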
CHT activ conf = human CHT activation, confirmatory screen. shares compounds with CHT allo act. CHT-expressing cells, membrane potential dye fluorescence (FDSS); % of choline EC20–EC90 response window; HEK293 expressing CHT LV-AA mutant; choline added at its EC20. activation, % at 10 µM. actives 91% (n = 2,500);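 active means primary screen active, with duplicate mean activation above negative control mean plus 3 SD, cut at about 11% in these data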
HEK293 MP dye = CHT activator counter-screen hit in parental HEK293 cells. actives 62% (n = 2,500). shares compounds with CHT allo act. ratio readout change at 10 µM, hits read low. membrane potential dye fluorescence (FDSS); measured after EC20 choline addition;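 active means duplicate-averaged ratio beyond 3 SD from buffer wells, up or down, though filed actives are nearly all decreases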
TMEM16A reconf = re-confirmation of mouse TMEM16A chloride channel inhibitors; shares compounds with ANO1 block; inhibition, % at 10 µM; HEK293 TMEM16A/YFP-H148Q, iodide quench fluorescence; ionomycin added to raise cell calcium; actives 39% (n = 2,300);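 active means mean duplicate percent inhibition, scaled so buffer wells are 0 and the reference blocker 100, over three buffer SD above buffer mean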
TMEM16A Ca cntr = alters calcium mobilization in TMEM16A HEK293 cells, counter-screen; shares compounds with ANO1 block; TMEM16A/YFP HEK293, Fluo4 calcium mobilization; calcium response (% of ionomycin), % at 10 µM; actives 2% (n = 2,300);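 active means duplicate-averaged calcium signal over 20% of the ionomycin maximum, relative to buffer baseline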;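 further: each well's signal is peak minus trough fluorescence divided by its pre-addition baseline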
YFP-HEK293 quench = acts in parental YFP-HEK293 cells lacking TMEM16A, counter-screen. shares compounds with ANO1 block. iodide YFP quench, ionomycin. YFP ratio F(max-min)/F0 at 10 µM. 2,300 tested, under 10 active;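 active means yellow fluorescent protein signal ratio exceeding the buffer control mean by over 5 SD of those controls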;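 further: ratio is mean of duplicate wells from kinetic YFP trace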
ClC-1 inh = selectivity of TMEM16A inhibitors: inhibition of rat ClC-1 chloride channel; AID 652236; 2,300 tested, under 10 active; CHO ClC-1-YFP, iodide influx fluorescence quench; iodide control reads 0, buffer control 100; shares compounds with ANO1 block; ratio percent, % at 10 µM;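 active means duplicate-mean ratio percent above the mean of iodide-only control wells, which defines zero, plus 5 of their SD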;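 further: higher percent means stronger block of ClC-1 iodide influx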
Hits are given with their value; n = inactive; x = no result shown. An excerpt weighted towards active compounds, which were near 3.7% of everything screened.

SMILES	GPR7 antagonist	ANO1 block	ANO1 activ	CHT inh	Kir21 inh	CHT allo act	others
Nc1c([N+](=O)[O-])cc(F)c(N2CCNCC2)c1Br	n	n	n	n	n	n	CHT activ conf=43;HEK293 MP dye=-55
O=C(Nc1ccc(F)cc1)OC1CN2CCC1CC2 (configuration not stated)	n	n	n	n	n	n
CCCCCCC(C)(C)c1ccc([C@@H]2C[C@H](O)CC[C@H]2CCCO)c(O)c1	x	100	n	n	x	n	TMEM16A reconf=n;TMEM16A Ca cntr=n;YFP-HEK293 quench=n;ClC-1 inh=n
O=C(Cc1ccccc1)N1CCN(Cc2ccccc2Cl)CC1	n	25	n	n	n	n	TMEM16A reconf=n;TMEM16A Ca cntr=n;YFP-HEK293 quench=n;ClC-1 inh=n
Cc1cc(OC(=O)c2ccco2)c2c3c(c(=O)oc2c1)CCCC3	n	100	n	n	n	n	TMEM16A reconf=n;TMEM16A Ca cntr=n;YFP-HEK293 quench=n;ClC-1 inh=n
CNC(=S)N(C)CCc1cc2c(c(OC)c1C=C1C(=O)NC(=O)NC1=O)OCO2	n	n	n	n	n	7.3	CHT activ conf=51;HEK293 MP dye=-56
CCc1sc(C(=O)N2CCC3(CC2)OCCO3)cc1Br	n	100	n	n	n	n	TMEM16A reconf=n;TMEM16A Ca cntr=n;YFP-HEK293 quench=n;ClC-1 inh=n
CC(C)CNC(=O)c1c(N)n(Cc2ccco2)c2nc3ccccc3nc12	n	n	n	n	n	n	TMEM16A reconf=18%;TMEM16A Ca cntr=n;YFP-HEK293 quench=n;ClC-1 inh=n
COc1cc2c(cc1OC)-c1c(OC)c(OC)cc3c1[C@H](C2)N(C)CC3	n	n	n	n	n	7.6	CHT activ conf=44;HEK293 MP dye=-73
COC(=O)C1=C(c2ccc(OC(F)(F)F)cc2)C[C@@H]2CC[C@H]1N2C(=O)N1CCC(O)CC1	x	x	n	x	x	x
CC1CCC2[C@@H](C)C(=O)OC3O[C@]4(C)CCC1C32OO4 (some centres not stated)	x	n	n	n	n	n
Cc1cccc(OP(=O)(Nc2cccnc2)Oc2cccc(C)c2)c1	n	n	n	n	n	n
O=C(c1ccco1)c1cn(Cc2ccc(Cl)cc2)c2ccccc12	n	n	n	n	n	n	CHT activ conf=18;HEK293 MP dye=n
COCCCNC(=O)c1c(N)n(Cc2ccco2)c2nc3ccccc3nc12	n	n	n	n	n	n
O=C(NC[P+](=O)O)OCc1ccccc1	n	n	n	n	n	n
COc1c2c(cc3c1OCO3)CC[N+](C)=C2	n	n	n	n	n	9.2	CHT activ conf=58;HEK293 MP dye=-60
COc1cc(CCN)ccc1O	x	n	n	n	x	n
CCOC(=O)c1c(-c2ccc(OC)cc2)oc2ccc(OC(=O)N(C)C)cc12	n	100	n	n	n	n	TMEM16A reconf=n;TMEM16A Ca cntr=n;YFP-HEK293 quench=n;ClC-1 inh=n
CC12C(C(=O)O)C1(c1ccccc1)C2C(=O)O (configuration not stated)	x	x	n	x	x	x
COc1ccc2[nH]c3c(c2c1)CCN=C3C	x	n	n	n	x	7.1	CHT activ conf=47;HEK293 MP dye=-45
O=c1c2ccccc2nc(CNCc2ccco2)n1-c1ccc(F)cc1	n	n	n	n	n	n
COc1ccc2c(c1OC)CN1CCc3cc4c(cc3C1C2)OCO4 (configuration not stated)	n	n	x	n	n	n
O=P(CCl)(Nc1ccccc1)C(Cl)(Cl)Cl (configuration not stated)	n	n	n	n	n	n
CN1CCCN(C(=O)COc2ccccc2Br)CC1	n	n	n	n	n	n
C[C@H]1C(=O)O[C@@H]2CCN3CC=C(COC(=O)[C@](C)(O)[C@]1(C)O)[C@H]23	x	n	n	n	x	n
SMILES	GPR7 antagonist	ANO1 block	ANO1 activ	CHT inh	Kir21 inh	CHT allo act	others
CN[C@H](C)[C@H](O)c1ccccc1	n	n	n	n	n	n
COc1ccc(-n2c(/C=C/c3ccc(O)c(O)c3)nc3ccccc3c2=O)cc1	n	n	n	n	n	n
COc1cc(/C=C/c2nc3ccccc3c(=O)n2-c2ccc(O)cc2)ccc1O	n	n	n	n	n	n	CHT activ conf=18;HEK293 MP dye=n
CC(=O)c1cn(Cc2ccc(F)cc2)c2ccccc12	n	n	n	n	n	n
CC(C)N1OC2CC1c1nc3ccccc3n1C2 (configuration not stated)	x	25	n	n	n	n	TMEM16A reconf=n;TMEM16A Ca cntr=n;YFP-HEK293 quench=n;ClC-1 inh=n
COC(=O)OCC12CCC(O1)C1(C)C(=O)OCC21 (configuration not stated)	n	n	n	n	n	n
CC(C)=CCc1c(O)cc2c(c1O)C(=O)CC(c1ccc(O)cc1)O2 (configuration not stated)	x	100	n	n	n	n	TMEM16A reconf=n;TMEM16A Ca cntr=n;YFP-HEK293 quench=n;ClC-1 inh=n
COc1ccc(Cc2nccc3cc(OC)c(OC)cc23)cc1OC	n	n	n	n	-8.3	8.6	CHT activ conf=59;HEK293 MP dye=-66
COc1ccc2c(c1O)-c1c(OC)c(OC)cc3c1[C@H](C2)N(C)CC3	x	n	n	n	x	8.4	CHT activ conf=56;HEK293 MP dye=-66
Oc1ccc(CC2(N3CCCC3)CCCCC2)cc1	n	n	n	n	n	n
CCOC(=O)C1(c2ccccc2)CCN(CCC(=O)Nc2cccc(Br)c2)CC1	x	x	n	x	x	x
Cn1c(=O)n(C)c2cc([N+](=O)[O-])c(N3CCNCC3)cc21	n	n	n	n	n	9.7	CHT activ conf=n;HEK293 MP dye=n
O=C1NC(=O)C(Nc2ccc(Cl)c(Cl)c2)C(=O)N1	x	x	n	x	x	x
CCCNC(=O)c1c(N)n(Cc2ccco2)c2nc3ccccc3nc12	n	n	x	n	n	n	TMEM16A reconf=n;TMEM16A Ca cntr=n;YFP-HEK293 quench=n;ClC-1 inh=n
CN1C(=O)C(=Cc2ccc(N3CCOCC3)o2)C(=O)N(C)C1=S	n	n	n	n	n	n
CN1CC(C(=O)c2ccc(Cl)cc2)C(c2ccccc2F)C1 (configuration not stated)	n	n	n	n	n	n
